PubChem BioAssay
Active and inactive are the calls of the source.

How the values were obtained:
[1] = system: Plasmodium falciparum Sir2 (PF13_0152, Sir2A); assay: Plasmodium falciparum Sir2A binding compounds – biochemical, small-molecule microarray, 635 nm fluorescence, primary screen (AID 1098); details: fluorescence 635 nm, higher = more signal;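 further: score merges spot fluorescence intensity with its signal-to-noise ratio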
[2] = probe aDKK1 binding to arrayed compounds – biochemical, biotinylated probe, 635/667 nm fluorescence, primary screen (AID 1099); details: small-molecule microarray, higher = more signal;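 further: score merges 667nm spot fluorescence with signal to noise across triplicate slides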
[3] = probe aCHRDL2 binding to arrayed compounds – biochemical, biotinylated probe, 635/667 nm fluorescence, primary screen (AID 1100); details: small-molecule microarray, higher = more signal
[4] = change in splice reporter luminescence, either direction, cell-based, HEK293, spliceosome inhibition project, primary screen (AID 1101); details: HEK293 splicing luciferase reporter, 24 h, higher = more signal, called active from +8 up or from −8 down;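 further: HEK293 cells carrying a splicing-competent luciferase reporter gene; test concentration not given here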
[5] = molecular target: Fibroblast growth factor 10 (Homo sapiens) (UniProt O15520); assay: compounds binding fibroblast growth factor 10 – biochemical, small-molecule microarray, 635 nm fluorescence, primary screen (AID 1102); details: FGF10 binding, fluorescence 635 nm, higher = more signal
Fibroblast growth factor 10 (Homo sapiens), sequence (O15520 whole entry, looked up): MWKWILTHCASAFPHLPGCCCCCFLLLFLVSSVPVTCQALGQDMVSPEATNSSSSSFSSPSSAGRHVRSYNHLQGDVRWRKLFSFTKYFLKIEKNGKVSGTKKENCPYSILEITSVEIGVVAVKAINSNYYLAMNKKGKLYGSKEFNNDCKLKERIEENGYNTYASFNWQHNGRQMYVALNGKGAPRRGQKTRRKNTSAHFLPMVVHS

[6] = system: glycogen synthase kinase-3 (GSK3A per assay name; protocol says GSK3B); assay: compounds binding glycogen synthase kinase-3 – biochemical, small-molecule microarray, 635 nm fluorescence, GSK3A, primary screen (AID 1103); details: fluorescence 635 nm, higher = more signal; further: the record names both GSK3A and GSK3B
[7] = molecular target: Epidermal growth factor receptor (Homo sapiens) (UniProt P00533); assay: compounds binding epidermal growth factor receptor – biochemical, small-molecule microarray, 635 nm fluorescence, primary screen (AID 1104); details: EGFR binding, higher = more signal;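 further: score merges 667 nm emission intensity with spot signal to noise over triplicate slides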
Epidermal growth factor receptor (Homo sapiens), sequence (P00533 whole entry, looked up): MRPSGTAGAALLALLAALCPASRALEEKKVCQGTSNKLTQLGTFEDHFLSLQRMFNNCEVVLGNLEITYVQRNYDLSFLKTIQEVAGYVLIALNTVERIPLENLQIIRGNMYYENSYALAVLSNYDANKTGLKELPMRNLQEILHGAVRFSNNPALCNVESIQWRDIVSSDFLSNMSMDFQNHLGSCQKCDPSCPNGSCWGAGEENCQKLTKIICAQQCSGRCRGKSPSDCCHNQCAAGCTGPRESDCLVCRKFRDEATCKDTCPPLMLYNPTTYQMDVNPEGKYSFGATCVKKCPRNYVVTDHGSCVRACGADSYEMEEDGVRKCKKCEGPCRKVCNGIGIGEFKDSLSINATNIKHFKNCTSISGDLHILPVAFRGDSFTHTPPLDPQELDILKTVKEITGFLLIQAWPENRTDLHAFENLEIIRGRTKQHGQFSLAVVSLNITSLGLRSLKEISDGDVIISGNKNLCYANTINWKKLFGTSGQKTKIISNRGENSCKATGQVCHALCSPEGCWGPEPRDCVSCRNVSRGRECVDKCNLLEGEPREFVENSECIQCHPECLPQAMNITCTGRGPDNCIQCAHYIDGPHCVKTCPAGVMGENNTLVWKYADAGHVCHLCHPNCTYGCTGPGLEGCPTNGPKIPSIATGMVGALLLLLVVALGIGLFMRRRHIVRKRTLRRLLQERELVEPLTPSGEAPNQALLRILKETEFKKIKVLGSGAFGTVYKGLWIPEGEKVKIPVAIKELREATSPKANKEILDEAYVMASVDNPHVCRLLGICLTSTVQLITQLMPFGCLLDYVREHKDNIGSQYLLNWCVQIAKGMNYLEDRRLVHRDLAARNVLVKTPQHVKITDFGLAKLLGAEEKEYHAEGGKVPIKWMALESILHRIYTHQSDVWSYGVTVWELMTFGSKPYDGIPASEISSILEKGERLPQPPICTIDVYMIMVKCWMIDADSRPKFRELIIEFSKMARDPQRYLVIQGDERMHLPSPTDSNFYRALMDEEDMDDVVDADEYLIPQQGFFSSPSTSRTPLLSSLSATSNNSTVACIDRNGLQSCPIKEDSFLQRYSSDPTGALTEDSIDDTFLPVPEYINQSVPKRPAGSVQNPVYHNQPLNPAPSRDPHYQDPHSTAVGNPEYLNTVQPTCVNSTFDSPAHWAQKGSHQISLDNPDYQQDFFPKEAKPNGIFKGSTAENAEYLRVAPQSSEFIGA

[8] = molecular target: Follistatin-related protein 3 (Homo sapiens) (UniProt O95633); assay: compounds binding follistatin-related protein 3 – biochemical, small-molecule microarray, 635 nm fluorescence, primary screen (AID 1105); details: FSTL3 binding, higher = more signal;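 further: score merges emission near 667 nm and signal to noise per printed spot across three slides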
Follistatin-related protein 3 (Homo sapiens), sequence (O95633 whole entry, looked up): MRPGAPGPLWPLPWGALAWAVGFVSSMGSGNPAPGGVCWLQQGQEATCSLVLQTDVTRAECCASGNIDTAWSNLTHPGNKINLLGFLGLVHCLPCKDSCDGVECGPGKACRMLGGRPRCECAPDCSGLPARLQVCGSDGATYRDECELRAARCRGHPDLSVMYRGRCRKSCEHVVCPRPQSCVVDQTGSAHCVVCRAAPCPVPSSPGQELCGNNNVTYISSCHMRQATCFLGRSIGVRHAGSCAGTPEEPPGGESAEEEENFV

[9] = molecular target: Dickkopf-related protein 1 (Homo sapiens) (UniProt O94907); assay: small molecules binding DKK1 protein – biochemical, small-molecule microarray, 635 nm fluorescence scan, primary screen (AID 1106); details: higher = more signal;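 further: score merges emission near 667 nm with signal to noise over three replicate slides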
Dickkopf-related protein 1 (Homo sapiens), sequence (O94907 whole entry, looked up): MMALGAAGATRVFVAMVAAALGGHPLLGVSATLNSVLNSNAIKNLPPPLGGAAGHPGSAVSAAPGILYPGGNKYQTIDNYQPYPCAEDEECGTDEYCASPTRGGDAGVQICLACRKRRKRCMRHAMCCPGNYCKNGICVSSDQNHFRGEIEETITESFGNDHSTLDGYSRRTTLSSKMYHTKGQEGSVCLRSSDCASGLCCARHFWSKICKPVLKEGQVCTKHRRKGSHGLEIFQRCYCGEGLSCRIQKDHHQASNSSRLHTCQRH

[10] = system: Inhibin beta A chain (activin A); assay: small molecules binding activin A – biochemical, small-molecule microarray, 635 nm fluorescence scan, primary screen (AID 1107); details: INHBA, higher = more signal;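 further: mouse activin A protein probed at 4.33 µg/mL on printed slides; score merges bound-protein fluorescence near 667 nm with spot signal-to-noise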
[11] = system: Human papillomavirus type 1a protein E7 (residues 44-93); assay: small molecules binding HPV E7 44-93 – biochemical, small-molecule microarray, residues 44-93, 635 nm fluorescence, primary screen (AID 1108); details: fluorescence 635 nm, higher = more signal;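 further: E7 fragment applied at 1 µg/mL in TBST for 1 h at 4 C; score combines spot fluorescence with its signal to noise ratio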
[12] = hepatitis C replication reporter changes, two-sided – Huh7 cells, luciferase reporter, HCV replication inhibitor project, primary screen (AID 1109); details: Huh7 HCV replicon luciferase reporter, 48 h; higher = more signal;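 further: huh7 hepatoma cells harbouring a luciferase neomycin HCV replicon reporter; luciferase luminescence as measure of HCV replicon replication; test concentration not given here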
[13] = molecular target: Left-right determination factor 2 (Homo sapiens) (UniProt O00292); assay: small molecules binding LEFTY2 protein – biochemical, small-molecule microarray, 635 nm fluorescence scan, primary screen (AID 1110); details: higher = more signal
Left-right determination factor 2 (Homo sapiens), sequence (O00292 whole entry, looked up): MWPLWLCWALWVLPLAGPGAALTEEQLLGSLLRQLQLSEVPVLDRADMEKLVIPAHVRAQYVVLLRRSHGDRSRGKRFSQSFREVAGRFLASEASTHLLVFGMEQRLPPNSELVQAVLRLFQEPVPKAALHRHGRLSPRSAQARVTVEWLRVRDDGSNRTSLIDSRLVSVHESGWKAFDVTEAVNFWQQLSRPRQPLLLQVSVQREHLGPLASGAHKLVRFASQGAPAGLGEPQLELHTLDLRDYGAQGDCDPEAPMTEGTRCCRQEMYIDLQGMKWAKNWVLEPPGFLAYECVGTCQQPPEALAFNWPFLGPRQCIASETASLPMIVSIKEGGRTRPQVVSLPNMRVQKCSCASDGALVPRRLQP

[14] = molecular target: Calmodulin-1 (Homo sapiens) (UniProt P0DP23); assay: small molecules binding calmodulin-1 with EGTA – biochemical, small-molecule microarray, Cy5-labelled CALM1, profiling panel (AID 1111); details: Cy5-CALM1 binding fluorescence, higher = more signal;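 further: labelled calmodulin applied in Tris saline Tween buffer holding calcium plus EGTA and DTT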
[15] = molecular target: Calmodulin-1 (Homo sapiens) (UniProt P0DP23); assay: small molecules binding Ca-loaded calmodulin-1 – biochemical, small-molecule microarray, Cy5-labelled CALM1, plus calcium, artefact control for SMM control-protein annotation, profiling panel (AID 1112); details: Cy5-CALM1 binding fluorescence, higher = more signal;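 further: score merges spot fluorescence with signal to noise from triplicate slides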
[16] = probe aWnt5a binding to arrayed compounds – biochemical, biotinylated probe, 635/667 nm fluorescence, primary screen (AID 1113); details: small-molecule microarray, higher = more signal;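 further: score merges 667 nm fluorescence intensity with signal-to-noise per printed feature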
[17] = probe aShh binding to arrayed compounds – biochemical, biotinylated probe, 635/667 nm fluorescence, primary screen (AID 1114); details: small-molecule microarray, higher = more signal;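 further: probe is biotin-labelled aShh protein from a stem cell growth factor screen; measures binding of labelled protein to compounds printed on the slide; score merges feature fluorescence at 667 nm with signal-to-noise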
[18] = probe aNog binding to arrayed compounds – biochemical, biotinylated probe, 635/667 nm fluorescence, primary screen (AID 1115); details: small-molecule microarray, higher = more signal;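 further: probe is biotinylated aNog protein used at 0.15 µg/mL for 1 h at 4 C; z-score combines 667 nm fluorescence of each spot with its signal to noise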
[19] = molecular target: Torsin-1A-interacting protein 1 (Homo sapiens) (UniProt Q5JTV8); assay: compound microarray binding of lysate hLAP1 – cell lysate, small-molecule microarray, COS7 lysate, 635/667 nm fluorescence, primary screen (AID 1116); details: 635 nm fluorescence, higher = more signal
Torsin-1A-interacting protein 1 (Homo sapiens), sequence (Q5JTV8 whole entry, looked up): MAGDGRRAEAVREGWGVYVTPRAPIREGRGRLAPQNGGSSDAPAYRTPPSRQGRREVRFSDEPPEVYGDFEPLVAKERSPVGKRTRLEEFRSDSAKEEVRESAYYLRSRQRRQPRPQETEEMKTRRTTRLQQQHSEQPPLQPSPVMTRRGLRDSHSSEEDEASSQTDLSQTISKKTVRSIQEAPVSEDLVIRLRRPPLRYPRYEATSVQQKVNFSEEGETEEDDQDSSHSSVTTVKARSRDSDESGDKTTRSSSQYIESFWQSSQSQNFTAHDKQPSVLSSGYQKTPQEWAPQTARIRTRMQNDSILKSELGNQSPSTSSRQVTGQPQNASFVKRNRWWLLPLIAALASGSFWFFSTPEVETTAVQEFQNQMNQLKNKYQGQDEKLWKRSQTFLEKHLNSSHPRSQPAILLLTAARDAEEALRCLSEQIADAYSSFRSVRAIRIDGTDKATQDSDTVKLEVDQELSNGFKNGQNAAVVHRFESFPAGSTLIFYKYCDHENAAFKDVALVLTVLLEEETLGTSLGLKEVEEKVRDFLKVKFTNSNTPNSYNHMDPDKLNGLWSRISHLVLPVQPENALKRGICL

[20] = molecular target: Alpha-bungarotoxin (Bungarus multicinctus) (UniProt P60615); assay: compounds binding labelled alpha-BTX control protein – biochemical, small-molecule microarray, Alexa647 label, 635/667 nm fluorescence, artefact control for SMM control protein annotation, profiling panel (AID 1117); details: alpha-BTX-A647 binding fluorescence, higher = more signal
Alpha-bungarotoxin (Bungarus multicinctus), sequence (P60615 whole entry, looked up): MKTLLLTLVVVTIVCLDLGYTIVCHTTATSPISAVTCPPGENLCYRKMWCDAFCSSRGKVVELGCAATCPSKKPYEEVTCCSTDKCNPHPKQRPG

Row | SMILES | composite z-score [1] | composite z-score [2] | composite z-score [3] | z-score [4] | composite z-score [5] | composite z-score [6] | composite z-score [7] | composite z-score [8] | composite z-score [9] | composite z-score [10] | composite z-score [11] | z-score [12] | composite z-score [13] | composite z-score [14] | composite z-score [15] | composite z-score [16] | composite z-score [17] | composite z-score [18] | composite z-score [19] | composite z-score [20]
1 | C=C(CCCC)/C(=C/C[C@@H](OC(C)=O)c1ccc(OCCO)cc1)c1cnc2ccccc2c1 | 0.619 | -0.12 | 0.149 | -0.27 (inactive) | 0.628 | -0.174 | 0.401 | 1.12 | 0.698 | 1.53 | 1.13 | -1.44 | 0.285 | -0.276 | -0.642 | -0.0735 | -0.214 | -0.158 | 0.887 | 1.29
2 | O=C1c2ccccc2[C@](Cc2ccccc2I)(C(=O)NCCN2CCOCC2)[C@H](c2ccc(CO)cc2)N1C1CCCCC1 | 0.979 | 1.04 | 0.77 | 0.821 (inactive) | 0.82 | 1.3 | 0.499 | 1.24 | 0.941 | 0.821 | 0.994 | -2.48 | 0.804 | 1.13 | 0.315 | 0.0286 | 0.359 | 0.0308 | 0.494 | 1.83
3 | CN1C(=O)C2C=CC(C(O)c3ccco3)N(Nc3ccccc3)C2C1=O (stereo not given) | 0.307 | 0.44 | 0.338 | 0.883 (inactive) | 0.953 | 0.386 | 0.466 | 0.523 | 0.519 | 1.16 | 0.282 | 0.0751 | 0.232 | -0.276 | -0.833 | -0.0192 | 0.199 | -0.165 | 0.272 | 0.35
4 | C[C@H]1C2[C@H](Cc3ccccc3)NC(=O)[C@]23C(=O)N[C@H](Cc2ccccc2)C(=O)N2CCC[C@H]2C(=O)NC/C=C\C/C=C/C3[C@@H]2O[C@]12C (stereo not given in full) | 0.901 | -0.0646 | -0.19 | -0.925 (inactive) | 0.428 | -0.298 | -0.0282 | 0.801 | 0.299 | 0.946 | -0.355 | 0.255 | 0.203 | -0.404 | -0.863 | -0.0165 | -0.0146 | -0.0003 | 0.0015 | 1.18
5 | O=C(NCCO)C1=C[C@H](Oc2ccccc2I)[C@@H](O)[C@H](N(Cc2ccco2)C(=O)Cc2ccccc2)C1 | -0.012 | -0.223 | -0.453 | -0.0906 (inactive) | 0.556 | 0.349 | 0.508 | 0.468 | 0.431 | 0.497 | -0.0509 | 0.807 | 0.51 | -0.0916 | -0.671 | 0.0057 | -0.209 | 0.0129 | 0.591 | -0.0333
6 | COC(=O)C[C@H]1O[C@]2(C(=O)N(C)c3ccccc32)[C@@H](C)[C@@H]1[Si](C)(C)F | -0.0042 | -0.113 | -0.583 | -1.8 (inactive) | 0.96 | 0.557 | 0.616 | 0.774 | 0.695 | 0.369 | 0.882 | 0.0456 | 0.392 | 0.0461 | -0.389 | -0.0472 | 0.23 | -0.357 | 0.239 | -0.0089
7 | CC(C)c1ccc(NN2C(C(O)c3ccc(B(O)O)cc3)C=CC3C(=O)N(c4ccccc4)C(=O)C32)cc1 (stereo not given) | 1.24 | 0.942 | 1.05 | 0.844 (inactive) | 1.11 | 1.25 | -0.109 | 1.38 | -0.381 | 0.849 | 1.25 | 4.39 | -0.355 | 2.02 | 1.08 | 0.0324 | -0.0362 | 2.19 | 2.08 | 1.27
8 | O=C1C2C=CC(C(O)c3cc(C(F)(F)F)cc(C(F)(F)F)c3)N(n3cnnc3)C2C(=O)N1Cc1ccccc1 (stereo not given) | 0.716 | -0.0958 | 0.531 | -0.27 (inactive) | -0.409 | -0.261 | -0.165 | -0.103 | -1.17 | -0.301 | 1.11 | -0.418 | -0.63 | 0.538 | -0.374 | -0.0161 | 0.14 | 0.705 | -0.133 | -0.0735
9 | O=C1C[C@@](C(=O)NCC(F)(F)F)(c2ccc([N+](=O)[O-])cc2)[C@@H](c2ccc(CO)cc2I)N1C1CCCCC1 | 0.47 | 0.0918 | 0.574 | 0.0169 (inactive) | 1.09 | 1.18 | 0.515 | 0.995 | 0.155 | 0.539 | 1.47 | -2.54 | 0.386 | 0.511 | 0.074 | -0.0758 | -0.181 | 0.437 | 1.62 | 0.0759
10 | CN1C(=O)C2C=CC(C(O)c3ccc([N+](=O)[O-])cc3)N(N3CCCCC3)C2C1=O (stereo not given) | 1.41 | 0.193 | 0.956 | 0.943 (inactive) | 0.941 | 0.964 | 0.4 | 0.832 | -0.0607 | 1.23 | 1.33 | 0.702 | 0.169 | 1.42 | 0.0877 | 0.0913 | 0.108 | 1.59 | -0.0204 | 1.08
11 | C=CC1(C(=O)OC)CC=C(C(=O)OC)CC1 (stereo not given) | 0.0006 | -0.259 | -0.425 | -1.38 (inactive) | 0.916 | 1.15 | 0.478 | 0.791 | 0.908 | -0.115 | 1.1 | -0.928 | 1.24 | 0.887 | 0.234 | -0.141 | 1.1 | -0.0689 | 1.1 | 0.605
